{"source": "PubChem BioAssay AID504706", "about": "(National Center for Advancing Translational Sciences (NCATS), 2011)", "note": "Hit rate of the full screen: of about 320,000 compounds, about 200 (0.062%) were called active. Another 6% or so got no clear call; they are omitted. Calls follow the shape of the dose curve; as a rule, active = well fitted activation curve with a large enough effect; inconclusive = small, poorly fitted or top-dose-only effect; inactive = no such curve, though single readings can be large or run the other way. Shown is part of a subset that was picked to be rich in actives. A call without a number means that no potency is given here. Potency is read from the fitted curve at half-maximal effect.", "data": [{"assay": "qHTS assay for re-activators of p53 using a Luc reporter; also: nearly all actives have a fitted effect of over 45% in size", "conditions": "H1299 p53-A138V BP100-luciferase reporter, luminescence, 24 h; series mostly up to 92.2 µM", "excerpt": "The p53 tumor suppressor plays a key role in suppression of tumorigenesis and in human carcinogenesis. It is frequently found inactivated in human cancers, mainly by point mutation. These point mutations are found in a wide variety of human cancers and a majority of them affect the DNA binding domain of the protein. The point mutations either alter native p53 conformation or abolish DNA contact. Additionally, cancer cells with p53 mutations are more resistant to chemo-radiation therapies. In order to find activators to reactivate this important protein, a cell-based screen for p53-dependent luciferase-reporter expression was developed. A p53-null H1299 lung cancer cell line was stably co-transfected with a temperature sensitive p53 mutant, p53-A138V, and a p53-responsive BP100-luciferase reporter. This cell model has previously been characterized in a gene chip profiling experiment for p53 activation. By lowering the culture temperature from 37 deg C (mutant p53 conformation) to 32 deg C (w.t. p53 conformation), a 30-60 fold increase in activation of luciferase activity is observed. At assay temperate, 37 deg C, basal reporter expression is very low and after the addition of detection reagent, a luminescent read-out is carried out. NIH Chemical Genomics Center [NCGC] NIH Molecular Libraries Probe Production Centers Network [MLPCN] MLPCN Grant: DA031088-01A1 Assay Provider (PI): Yi Sung, University of Michigan at Ann Arbor\n5ul of 1000 cells per well are dispensed in all wells except column 4, into white solid-bottom TC-treated Kalypsys plates. The cells are kept in Opti-MEM and supplemented with 10% FBS and dispensed using a Multidrop (Thermo). Then using the Kalypsys pin-tool, 23nl of compounds are pinned. The compounds are starting concentration at 10mM, with 1:5 dilution, 4 points, and the control compound nocodazole is pinned in column 1 at 25mM, 1:3 dilution, in duplicate, 25mM nocodazole is pinned in column 2. Please note, all concentrations are working concentrations. 5ul of 1pM purified luciferase enzyme is dispensed using the Kalypsys dispenser in column 4. Plates are incubated for 24 hrs at 37 deg C, 5% CO2, and 95% humidity. Then 4ul of the detection reagent Amplite (ABD Bioquest) is added using the Kalypsys dispenser. Plates are incubated for 10 min at ambient room temperature and are then read on the ViewLux (Perkin Elmer) using a clear filter for a luminescent read-out.", "values": [{"smiles": "COc1ccccc1C(=O)Nc1ccc(C)c(S(=O)(=O)N2CCCCC2)c1", "Potency": "inactive"}, {"smiles": "Cc1onc(-c2ccccc2)c1C(=O)N1CCN(S(=O)(=O)c2ccccc2C(F)(F)F)CC1", "Potency": "inactive"}, {"smiles": "COc1cc(/C=C2\\Oc3ccc(C#Cc4ccc(O)cc4)cc3C2=O)cc(OC)c1", "Potency": "inactive"}, {"smiles": "C[C@@H]1CN([C@H](C)CO)C(=O)c2cc(NC(=O)NC3CCCCC3)ccc2O[C@H]1CN(C)S(C)(=O)=O", "Potency": "inactive"}, {"smiles": "COc1ccc(-c2noc(CCC(=O)N3CCN(c4cccc(C)c4)CC3)n2)cc1", "Potency": "inactive"}, {"smiles": "CCN(CC)C(=O)[C@H]1C[C@H](CC(=O)NCC23CC4CC(CC(C4)C2)C3)C(=O)N2CCc3c([nH]c4cc(CCC(=O)N(C)C)ccc34)[C@]12C", "Potency": "inactive"}, {"smiles": "COC(=O)c1ccc(CNC(=O)c2ccc(S(=O)(=O)N3CCCCCC3)cc2)cc1", "Potency": "inactive"}, {"smiles": "CC[C@]12c3[nH]c4cc(CCC(=O)N(C)C)ccc4c3CCN1C(=O)[C@@H](CC(=O)NCCCn1ccnc1)C[C@@H]2C(=O)N1CCN(C(=O)C2CC2)CC1", "Potency": "inactive"}, {"smiles": "CN(C)C(=O)CCc1ccc2c3c([nH]c2c1)[C@]1(C)[C@@H](C(=O)N2CCCCC2)C[C@H](CC(=O)NCCC2=CCCCC2)C(=O)N1CC3", "Potency": "inactive"}, {"smiles": "Oc1ccc(Br)cc1/C=N/Nc1ccccn1", "Potency": "28.2 µM (active)"}, {"smiles": "O=C(NC(=S)Nc1ccc(Br)cc1F)C1CCCCC1", "Potency": "inactive"}, {"smiles": "CC[C@]12c3[nH]c4cc(CCC(=O)N(C)C)ccc4c3CCN1C(=O)[C@@H](CC(=O)NCC13CC4CC(CC(C4)C1)C3)C[C@@H]2C(=O)N1CCN(C(=O)C2CC2)CC1", "Potency": "inactive"}, {"smiles": "CC[C@]1(C(=O)OC)[C@H]2C(=O)N(Cc3ccccc3)C(=O)[C@H]2[C@H]2CN=C(SCc3ccccc3)N21", "Potency": "inactive"}, {"smiles": "Nc1ncnc2c1ncn2[C@@H]1O[C@H](CNCc2cccn2-c2nccs2)[C@@H](O)[C@H]1O", "Potency": "inactive"}, {"smiles": "C=CC1=C(C(=O)O)N2C(=O)[C@@H](NC(=O)/C(=N\\OCC(=O)O)c3csc(N)n3)[C@H]2SC1", "Potency": "inactive"}, {"smiles": "COc1cc(C2CC(=O)Oc3cc(OC)c(OC)c(OC)c32)cc(OC)c1OC", "note": "(stereo not drawn)", "Potency": "inactive"}, {"smiles": "Cc1cccc(-c2noc(CCC(=O)NC3CCCC3)n2)c1", "Potency": "inactive"}, {"smiles": "O=C(CC1SC(N2CCOCC2)=NC1=O)Nc1ccccc1F", "note": "(stereo not drawn)", "Potency": "inactive"}, {"smiles": "CC1CCCN(c2ccc(C(=O)NCCc3ccccc3)cn2)C1", "note": "(stereo not drawn)", "Potency": "35.5 µM (active)"}, {"smiles": "COc1cccc(-c2sc3ccc(OC)cc3c2-c2ccc(OCCN3CCCCC3)cc2)c1", "Potency": "inactive"}, {"smiles": "Cc1cc(C(=O)N/N=C/c2ccc(N3CCOCC3)cc2)c(C)o1", "Potency": "inactive"}, {"smiles": "CCCCNC(=O)C(C)N(CCN(C)C)C(=O)CCCCCN1C(=O)NC(c2ccc(Cl)cc2)C(C(=O)OCc2ccccc2)=C1C", "note": "(stereo not drawn)", "Potency": "inactive"}, {"smiles": "COC(=O)c1ccc(/C=C/c2c(-c3ccc(OC)cc3)sc3ccccc23)cc1", "Potency": "inactive"}]}]}
